Integrin act MD: activates integrin-mediated alleviation for muscular dystrophy | alpha7betagal myoblasts, beta-gal FDG fluorescence, 48 h | Potency, µM (top dose mostly 38.3 µM), without a hit: top-dose activation, most hits filed as activators | actives 0.064% (n = 350,000) | AID 624291; active = well fitted activation curve with a large enough effect; inconclusive = small, poorly fitted or top-dose-only effect; inactive = no such curve, though single readings can be large or run the other way;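 also: potency is read from the fitted curve at half-maximal effect; 100% = response of the positive control SU9516; nearly all actives have a fitted effect of over 60% in size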
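alpha7betagal+/- myoblasts (passage 13, 250/well) treated 48 h at 37C with compounds at 1:260 dilution of DMSO stock. Lysed, then beta-galactosidase activity read as FDG fluorescence (ex 480/em 540) after 30 min, with pre-read for autofluorescence.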
DRD3 antagonist: D3 dopamine receptor (human) antagonism. P35462. D3R cells, DiscoveRx beta-arrestin luminescence, antagonist mode; hits give low values. max response, negative = inhibition, %. actives 2.5% (n = 360,000); in the data active = max response below about -50%; inconclusive = no clear call, values can overlap the other calls; also: % is scaled to controls: 0 for no effect and ±100 for the full control effect
Target sequence (P35462 whole entry, looked up): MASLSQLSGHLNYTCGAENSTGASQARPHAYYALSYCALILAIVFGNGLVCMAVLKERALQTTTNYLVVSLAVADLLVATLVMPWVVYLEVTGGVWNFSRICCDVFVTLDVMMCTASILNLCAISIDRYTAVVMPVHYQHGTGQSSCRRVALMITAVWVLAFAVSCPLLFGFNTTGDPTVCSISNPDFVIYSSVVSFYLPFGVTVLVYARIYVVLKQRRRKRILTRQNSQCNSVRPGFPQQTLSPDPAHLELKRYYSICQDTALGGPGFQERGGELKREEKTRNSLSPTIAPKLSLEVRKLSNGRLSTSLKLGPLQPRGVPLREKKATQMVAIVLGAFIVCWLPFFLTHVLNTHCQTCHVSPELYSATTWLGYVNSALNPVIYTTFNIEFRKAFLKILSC
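Cells expressing the human receptor were seeded at 1500 cells/well, incubated overnight at 37 degrees C in 5% CO2, then exposed to library compounds with dopamine controls for 90 minutes at 37 degrees C before luminescent detection.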
D3 ag: activates the human D3 dopamine receptor. actives 0.58% (n = 410,000). P35462. D3R DiscoveRx beta-arrestin cells, luminescence, 90 min. AID 652048. max activation, %; in the data active = max activation above about 30%; also: 0% is about no effect
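Agonist mode: compounds and dopamine controls were applied to plated cells for 90 min at 37 degrees C after an overnight attachment at 1500 cells/well. Luminescent read-out followed 30 - 60 minutes at room temperature with DiscoveRx detection reagent.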
Starred values were filed as active, the others as inactive. Hits are enriched below; roughly 2.9% of the tested compounds scored in any of these assays.

Cc1cc(NC(=O)C2CC=CCC2C(=O)O)no1 (centres undefined) was read as Integrin act MD 8%, DRD3 antagonist -54* and D3 ag 2.
O=S(=O)(c1cccs1)N1CN(CC2CCCO2)c2nc3ccccc3nc21 (centres undefined) was read as Integrin act MD -18%, DRD3 antagonist 13 and D3 ag -1.
For CN(C)c1ccc(Nc2ccc([N+](=O)[O-])cn2)cc1 the results were Integrin act MD inconclusive, DRD3 antagonist -60* and D3 ag -9.
O=C(NCCCN1CCOCC1)c1ccc(-n2nc(C(F)(F)F)cc2-c2cccs2)cc1 was read as Integrin act MD -34%, DRD3 antagonist inconclusive and D3 ag 0.
`NCCCC[C@@H](C(=O)N1CCNCC1)n1cc([C@@H](N)CO)nn1` gave Integrin act MD 19%, DRD3 antagonist 6 and D3 ag 15.
Screening O=C(Oc1c(CN2CCOCC2)cc(Cl)c2cccnc12)c1ccccc1Cl returned Integrin act MD -64%, DRD3 antagonist -65* and D3 ag -18.
CC(=O)Oc1c(C)c2c3c(c1OC(C)=O)[C@@H](C)CC[C@@H]3[C@@H](C)C[C@H]2C=C(C)C was read as Integrin act MD 0%, DRD3 antagonist 5 and D3 ag 43*.
Screening CCN(Cc1ccccc1)C(=O)C1CCN(Cc2ccc(SC)cc2)CC1 returned Integrin act MD -32%, DRD3 antagonist -26 and D3 ag -17.
Cc1onc(-c2c(Cl)cccc2Cl)c1C(=O)NCC1CCCO1 (centres undefined) was read as Integrin act MD 3%, DRD3 antagonist -105* and D3 ag 9.
Cc1ccccc1C(=O)N/N=C/c1ccc([N+](=O)[O-])s1 was read as Integrin act MD -53%, DRD3 antagonist -10 and D3 ag 5.
CN(C)CCn1c(=O)n(Cc2ccco2)c(=O)c2c3c(sc21)CCCCC3 was read as Integrin act MD 1%, DRD3 antagonist -4 and D3 ag 2.
O=C(CCC(=O)CCN1CCCCC1)CCN1CCCCC1 was read as Integrin act MD -34%, DRD3 antagonist -67* and D3 ag -1.
For CCN1C(=O)NC2=C(C(=O)c3ccccc32)C1c1ccccc1F (centres undefined) the results were Integrin act MD -9%, DRD3 antagonist -62* and D3 ag -5.
O=C1C=C(c2ccccc2)C[C@@H](c2ccc(Cl)cc2)C1 was read as Integrin act MD 16%, DRD3 antagonist 10 and D3 ag 3.
COc1cccc(/C=N/NC(=O)c2cc(-c3cccn3C)n[nH]2)c1 was read as Integrin act MD 10%, DRD3 antagonist -51* and D3 ag -8.
`C[C@H](C[C@H](O)[C@H]1OC1(C)C)C1=C2C[C@H](O)C3[C@@]4(C)CCC(=O)C(C)(C)C4CC[C@]3(C)[C@@]2(C)CC1` (some centres undefined) gave Integrin act MD -23%, DRD3 antagonist 63 and D3 ag -6.
Screening O=C1[C@@H]2Cc3c([nH]c4ccccc34)C(c3cccc([N+](=O)[O-])c3)N2C(=O)CN1CCCO (some centres undefined) returned Integrin act MD -40%, DRD3 antagonist -58* and D3 ag -9.
For CC1CN(C2CCN(S(=O)(=O)c3ccc4ccccc4c3)CC2)CC(C)O1 (centres undefined) the results were Integrin act MD -1%, DRD3 antagonist -22 and D3 ag -6.
For CCOC(=O)N1CCN(CC(=O)Nc2c(C(=O)OC)[nH]c3ccccc23)CC1 the results were Integrin act MD -21%, DRD3 antagonist 9 and D3 ag 8.
`Cc1c(C(=O)OC(C)C)sc2nc[nH]c(=O)c12` gave Integrin act MD -12%, DRD3 antagonist 7 and D3 ag 14.
For c1ccc(CN2CCN(c3nc(-c4ccccc4)nc(-n4ccnc4)n3)CC2)cc1 the results were Integrin act MD -9%, DRD3 antagonist -63* and D3 ag -39.
CN1CCN(C(=O)c2ccc(C3SCC(=O)N3Cc3ccco3)cc2)CC1 (centres undefined) was read as Integrin act MD -3%, DRD3 antagonist -59* and D3 ag 1.
For CC(C)c1ccc(S(=O)(=O)/N=C2\C=C(NS(=O)(=O)c3ccccc3)C(=O)c3ccccc32)cc1 the results were Integrin act MD -14%, DRD3 antagonist inconclusive and D3 ag -16.
`Cc1cccnc1C(NC(=O)C1CCN(Cc2ccc(Cl)cc2)CC1)c1ccc(F)cc1` (centres undefined) gave DRD3 antagonist 0 and D3 ag -17.
`NC(=O)CC(NC(=O)Cc1cccc2ccccc12)c1ccc(NC2CCCC2)c([N+](=O)[O-])c1` (centres undefined) gave Integrin act MD -40%, DRD3 antagonist -18 and D3 ag -6.
For COC(=O)C1CCN(C(=O)COc2ccc(S(=O)(=O)N3CCOCC3)cc2Cl)CC1 the results were Integrin act MD 9%, DRD3 antagonist -2 and D3 ag 63*.
For CCCCCCCCc1nc(=S)[nH][nH]1 the results were Integrin act MD 6%, DRD3 antagonist -67* and D3 ag -2.
Screening O=C(O)c1cccc(N/N=C(\N=Nc2ccccc2)c2ccccc2)c1 returned Integrin act MD -10%, DRD3 antagonist -11 and D3 ag -9.
Cc1ccc(NC(=S)NCc2cccn2C)cc1 was read as Integrin act MD 5%, DRD3 antagonist -16 and D3 ag 32*.
For OCC[C@@H]1C[C@@H](O)[C@H](O)[C@@]2(Cc3ccccc3O2)O1 the results were Integrin act MD 8%, DRD3 antagonist 29 and D3 ag 8.
OC(CN1CCOCC1)c1ccc(F)cc1 (centres undefined) was read as Integrin act MD -2%, DRD3 antagonist -20 and D3 ag 1.
`COCCNC(=O)C1(C)CCN(Cc2ccc3ccccc3c2Br)C1` (centres undefined) gave DRD3 antagonist 106 and D3 ag -13.
For CC(OC(=O)C1CCCO1)C(=O)NC1CCCC1 (centres undefined) the results were Integrin act MD 9%, DRD3 antagonist 5 and D3 ag 7.
`CCC(C)[C@H](NC(=O)NC1CCN(Cc2ccccc2)CC1)C(=O)OC` (some centres undefined) gave Integrin act MD -3%, DRD3 antagonist -50* and D3 ag -38.
`CC1(OC(=O)c2cccs2)C(=O)C=C2C=C3CCCN3C=C2C1=O` (centres undefined) gave Integrin act MD 7%, DRD3 antagonist -2 and D3 ag 3.
For O=[N+]([O-])c1cc(S(=O)(=O)Nc2ccc(Cl)cc2)ccc1N/N=C/c1ccncc1 the results were Integrin act MD inconclusive, DRD3 antagonist inconclusive and D3 ag -3.
Screening C#CCOCCOCCOCCNc1nc(N2CCN(C(=O)[C@H]([C@@H](C)CC)n3cc(CCCCN)nn3)CC2)nc(N2CCN(C(=O)[C@H](CCCCN)n3cc(CCC(=O)O)nn3)CC2)n1 returned Integrin act MD 7%, DRD3 antagonist 34 and D3 ag -3.
`COc1ccc(/C=C/C(=O)Nc2nc(-c3cccs3)ns2)cc1OC` gave D3 ag 36*.
CCOc1ccc2nc(SCC(=O)Nc3nonc3C)[nH]c2c1 was read as Integrin act MD 8%, DRD3 antagonist -6 and D3 ag -8.
`O=C(CSc1nnnn1-c1ccc2c(c1)OCCO2)Nc1nc2c(s1)CCCC2` gave Integrin act MD -32%, DRD3 antagonist 14 and D3 ag -5.
Screening CC1CCCN(Cc2cccc(Oc3ccccc3)c2)C1 (centres undefined) returned Integrin act MD -25%, DRD3 antagonist inconclusive and D3 ag -22.
For CCN(CC)CCn1c(NCc2ccc3c(c2)OCO3)nc2ccccc21 the results were Integrin act MD -6%, DRD3 antagonist -12 and D3 ag -14.
For COCCCNCCOc1ccc(C)cc1[N+](=O)[O-] the results were Integrin act MD 18%, DRD3 antagonist -84* and D3 ag -18.

Screening results as filed in PubChem.
